Measurements as given in PubChem BioAssay (NCI).
Compounds without any hit were thinned out: in the full panel of roughly 79,000, 15% have a hit. Active and inactive are the calls of the source. Cut-off read from the data, not from the text of the source: active = growth inhibition above about 70%; inactive = the rest.

How the values were obtained:
[1] = NCI Yeast Anticancer Drug Screen. Data for the rad52 strain (AID 147);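 note: 0% = growth of vehicle-treated control cultures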; details: S. cerevisiae rad52 mutant growth inhibition, hits give high values
Procedure, shortened: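 Yeast strain carrying a DNA damage repair alteration was exposed to test compounds. Growth inhibition was measured relative to vehicle-treated controls.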

[2] = NCI Yeast Anticancer Drug Screen. Data for the wt1 strain (AID 149);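 note: 0% = growth of vehicle-treated wt1 cultures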; details: S. cerevisiae wt1 strain (SPY 50644) growth inhibition, hits give high values
Procedure, shortened: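 wt1 strain grown with compound or vehicle; inhibition taken from the growth difference.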

[3] = NCI Yeast Anticancer Drug Screen. Data for the rad50EPP+ strain (AID 151);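 note: 0% = growth of vehicle-treated control cultures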; details: S. cerevisiae rad50 mutant strain, hits give high values
Procedure, shortened: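 Yeast strain carrying rad50 alteration (rad50EPP+) exposed to compounds; growth inhibition measured relative to vehicle-treated controls.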

[4] = NCI Yeast Anticancer Drug Screen. Data for the mgt1 strain (AID 153); details: S. cerevisiae mgt1 mutant growth inhibition, hits give high values
Procedure, shortened: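 Yeast mgt1 strain (DNA repair/cell-cycle alteration panel) exposed to compounds; growth inhibition measured relative to vehicle-treated controls.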

[5] = NCI Yeast Anticancer Drug Screen. Data for the rad50 strain (AID 155);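 note: 0% = growth of vehicle-only cultures of the same strain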; details: S. cerevisiae rad50 strain growth inhibition, hits give high values
Procedure, shortened: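 DNA repair mutant yeast, compound exposure, growth read-out; inhibition is taken relative to vehicle.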

[6] = NCI Yeast Anticancer Drug Screen. Data for the mec2-1 strain (AID 157); details: S. cerevisiae mec2-1 strain, hits give high values
Procedure, shortened: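 mec2-1 yeast strain, carrying an alteration in DNA damage repair or cell cycle control, was exposed to compounds; growth inhibition was measured relative to vehicle-treated controls.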

[7] = NCI Yeast Anticancer Drug Screen. Data for the rad14 strain (AID 159);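 note: 0% = growth of vehicle-treated control cultures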; details: S. cerevisiae rad14 strain growth inhibition, hits give high values
Procedure, shortened: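 DNA repair-defective yeast, compound-exposed; % growth inhibition derived by comparison with vehicle-treated controls.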

[8] = NCI Yeast Anticancer Drug Screen. Data for the sgs1 mgt1 strain (AID 161);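 note: 0% = growth of cultures given vehicle only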; details: S. cerevisiae sgs1 mgt1 strain, hits give high values
Procedure, shortened: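 Percent growth inhibition was derived by comparing compound-exposed mutant yeast with vehicle-exposed cultures. The strain carries alterations in DNA damage repair.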

[9] = NCI Yeast Anticancer Drug Screen. Data for the CLN2oe strain (AID 163);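 note: 0% = growth of vehicle-only control cultures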; details: S. cerevisiae CLN2oe strain, hits give high values
Procedure, shortened: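 Yeast cells carrying a defined cell-cycle control alteration were exposed to test compounds. Growth inhibition was scored against vehicle-treated control cultures.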

[10] = NCI Yeast Anticancer Drug Screen. Data for the cln2 rad14 strain (AID 165);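 note: 0% = growth equal to vehicle treated cultures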; details: S. cerevisiae cln2 rad14 strain, hits give high values
Procedure, shortened: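 Yeast carrying cln2 and rad14 alterations (cell cycle control and DNA damage repair) were exposed to compounds. Growth inhibition was measured against vehicle-treated controls.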

[11] = NCI Yeast Anticancer Drug Screen. Data for the bub3 strain (AID 167); details: S. cerevisiae bub3 mutant strain, hits give high values
Procedure, shortened: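 In this screen, a yeast mutant lacking normal mitotic checkpoint function is challenged with compound. Relative growth versus vehicle gives the inhibition value.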

[12] = NCI Yeast Anticancer Drug Screen. Data for the wt2 strain (AID 169);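 note: 0% = growth of vehicle-treated yeast cultures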; details: S. cerevisiae wt2 strain growth inhibition, hits give high values
Procedure, shortened: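 Yeast cells were exposed to test compounds, and growth inhibition was measured relative to vehicle-treated controls.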

[13] = NCI Yeast Anticancer Drug Screen. Data for the mlh1 strain (AID 171);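 note: 0% = growth of vehicle-treated control cultures of the same strain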; details: S. cerevisiae mlh1 strain growth inhibition, hits give high values
Procedure, shortened: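 Yeast carrying a defined genetic alteration in DNA damage repair or cell cycle control were exposed to test compounds. Growth inhibition was measured relative to vehicle-treated controls.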

[14] = NCI Yeast Anticancer Drug Screen. Data for the sgs1 strain (AID 173);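 note: 0% = growth of vehicle-only control cultures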; details: S. cerevisiae sgs1 mutant, hits give high values
Procedure, shortened: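 Yeast mutant strains carrying defined defects in DNA damage repair or cell cycle control were exposed to test compounds. Growth inhibition was scored against vehicle-treated controls.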

[15] = NCI Yeast Anticancer Drug Screen. Data for the rad18 strain (AID 177); details: S. cerevisiae rad18 mutant growth inhibition, hits give high values
Procedure, shortened: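 Yeast carrying a defined DNA damage repair alteration were exposed to compounds. Growth inhibition was expressed relative to vehicle-treated controls.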

[16] = at 5.0 µM (retest, dose inferred, filed as 0.5)
[17] = at 50.0 µM (retest, dose inferred, filed as 5.0)

Measured: growth inhibition

CCCCc1nnc(NS(=O)(=O)c2ccc(C)cc2)s1
inactive: [1]; at 1.2 µM -14% | [1]; at 3.7 µM -20% | [1]; at 11.0 µM -3% | [1]; at 33.0 µM 37% | [2]; at 1.2 µM -35% | [2]; at 3.7 µM -32% | [2]; at 11.0 µM -18% | [2]; at 33.0 µM 19% | [3]; at 1.2 µM -29% | [3]; at 3.7 µM -34% | [3]; at 11.0 µM -30% | [3]; at 33.0 µM -21% | [3]; at 100.0 µM -35% | [4]; at 1.2 µM -25% | [4]; at 3.7 µM -28% | [4]; at 11.0 µM -12% | [4]; at 33.0 µM 25% | [5]; at 1.2 µM -15% | [5]; at 3.7 µM -13% | [5]; [16] 48% | [5]; at 11.0 µM 0% | [5]; at 33.0 µM 45% | [6]; at 1.2 µM -21% | [6]; at 3.7 µM -19% | [6]; at 11.0 µM -3% | [6]; at 33.0 µM 31% | [6]; at 50.0 µM 50.3% | [7]; at 1.2 µM -51% | [7]; at 3.7 µM -45% | [7]; at 11.0 µM -34% | [7]; at 33.0 µM 6% | [8]; [16] -24% | [8]; [17] 31% | [9]; at 1.2 µM 0% | [9]; at 3.7 µM 2% | [9]; at 11.0 µM 15% | [9]; at 33.0 µM 20% | [10]; [16] 35% | [10]; [17] 56% | [10]; at 50.0 µM 49.5% | [11]; at 1.2 µM -4% | [11]; at 3.7 µM 9% | [11]; [16] 27% | [11]; at 11.0 µM 15% | [11]; at 33.0 µM 47% | [11]; [17] 61% | [11]; at 50.0 µM 68.2% | [12]; at 1.2 µM -28% | [12]; at 3.7 µM -22% | [12]; at 11.0 µM -10% | [12]; at 33.0 µM 20% | [13]; at 1.2 µM -32% | [13]; at 3.7 µM -43% | [13]; at 11.0 µM -24% | [13]; at 33.0 µM 23% | [14]; at 1.2 µM -13% | [14]; at 3.7 µM -22% | [14]; at 11.0 µM -6% | [14]; at 33.0 µM 31% | [15]; at 1.2 µM -12% | [15]; at 3.7 µM 4% | [15]; at 11.0 µM 15% | [15]; at 33.0 µM 36%
active: [1]; at 100.0 µM 83% | [2]; at 100.0 µM 84% | [4]; at 100.0 µM 85% | [5]; [17] 94% | [5]; at 50.0 µM 72% | [5]; at 100.0 µM 86% | [6]; [16] 70% | [6]; [17] 94% | [6]; at 100.0 µM 81% | [7]; at 100.0 µM 82% | [8]; at 50.0 µM 72% | [9]; at 100.0 µM 87% | [11]; at 100.0 µM 85% | [12]; at 100.0 µM 80% | [13]; at 100.0 µM 74% | [14]; at 100.0 µM 80% | [15]; at 100.0 µM 86%
